# Only some compounds are listed: those with a hit (about 28% of all), similar ones and a draw of the others.
# CYP2C19 activ: cytochrome P450 2C19 (human) activation; P33261; AID 1025; 96,000 tested, under 10 active; recombinant CYP2C19, luciferin-H EGE luminescence; active compounds read high; 0 = fully inhibited enzyme, 1 = untreated enzyme; activation factor at 5 µM;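 active = activation factor of at least 2 at 5 µM in the primary screen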;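 also: 0 = wells with 2.5 mM tranylcypromine and 1 = vehicle-only wells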
# Target sequence (P33261 whole entry, looked up): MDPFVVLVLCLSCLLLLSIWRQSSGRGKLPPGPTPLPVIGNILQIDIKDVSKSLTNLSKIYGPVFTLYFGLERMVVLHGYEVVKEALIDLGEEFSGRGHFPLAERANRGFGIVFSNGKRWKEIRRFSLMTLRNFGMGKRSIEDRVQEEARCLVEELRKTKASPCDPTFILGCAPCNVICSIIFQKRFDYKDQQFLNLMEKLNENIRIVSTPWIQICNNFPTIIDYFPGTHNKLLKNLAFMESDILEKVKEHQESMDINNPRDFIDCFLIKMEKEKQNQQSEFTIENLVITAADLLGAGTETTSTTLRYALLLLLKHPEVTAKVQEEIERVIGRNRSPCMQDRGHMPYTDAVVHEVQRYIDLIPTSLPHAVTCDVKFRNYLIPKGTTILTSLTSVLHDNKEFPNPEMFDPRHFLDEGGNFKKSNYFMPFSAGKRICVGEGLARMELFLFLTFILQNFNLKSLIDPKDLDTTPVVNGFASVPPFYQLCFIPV
# CYP2C19 inhib: blocks human cytochrome P450 2C19. AID 778. inhibition, % at 5 µM. CYP2C19 Supersomes, luciferin-H EGE luminescence, 30 min. 96,000 tested, 21% active. P33261;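 active = CYP2C19 inhibition above a set limit at 5 µM in the primary screen, cut at about 50% in these data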;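 also: plate controls were negative control wells for no effect and 2.5 mM tranylcypromine positive control for full effect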
# PLK1 kinase inh: inhibitors of human PLK1 kinase. recombinant PLK1 kinase, TR-FRET peptide phosphorylation. 97,000 tested, 0.53% active. P53350. AID 619. inhibition, % at 10 µM;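 active = inhibition of 50% or more in the single-concentration screen; inactive = inhibition below 50%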;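 also: 0% = DMSO max control and 100% = H-89 dihydrochloride min control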
# PLK1 PBD inh: inhibitors of human Plk1 polo box domain binding | inhibition, %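 (tested at about 20 µM)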 | P53350 | Plk1 PBD phosphopeptide binding, fluorescence polarization | 97,000 tested, 0.13% active; in the data active = inhibition above about 34%, passing the limit was not always enough
# CYP2C9 act: increases human cytochrome P450 2C9 activity; 96,000 tested, 1.4% active; P11712; activation factor at 5 µM; recombinant CYP2C9, luciferin-H conversion, luminescence; active compounds read high; factor 1 = untreated enzyme, 0 = blocked;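 active = activation factor of 2 or more for CYP2C9 at a 5 µM dose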;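 also: 0 = sulfaphenazole-blocked wells and 1 = vehicle-only wells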
# CYP2C9 inh: blocks human cytochrome P450 2C9. 96,000 tested, 20% active. P11712. CYP2C9 Supersomes, luciferin-H conversion, luminescence. inhibition, % at 5 µM;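 active = blocking of liver enzyme CYP2C9 beyond about 50% at 5 µM, limit read from the data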
# Numbers without * were called inactive; / = not tested or not shown.
SMILES,CYP2C19 activ,CYP2C19 inhib,PLK1 kinase inh,PLK1 PBD inh,CYP2C9 act,CYP2C9 inh
CCCC1(C)SC(NC(C)=O)=NN1C(C)=O (stereo not drawn),1,-4,-18,14,1.2,-18
COc1cccc(C2/C(=C(\O)c3ccc(OC)c(OC)c3)C(=O)C(=O)N2c2cc(C)on2)c1 (stereo not drawn),1.1,-13,-3,-14,1.1,-11
O=C1NC(=O)/C(=C/c2ccccc2Oc2ccc(Cl)cc2)S1,0.8,16,-17,14,0.3,72*
COc1cc(C(=O)N2CCC(NC(=O)C(Cc3ccccc3)NC(C)=O)CC2)cc(OC)c1OC (stereo not drawn),1,0,-6,-2,1.2,-16
C=CCn1c(SCC(=O)c2cc(C)n(CCOC)c2C)nc2sc(C)c(C)c2c1=O,0.8,22,-8,6,0.7,28
COc1cc(NC(=O)c2ccc3c(c2)OCO3)ccc1NC(=O)c1ccco1,/,/,-11,5,/,/
Cc1cc(C)n2nc(CC(=O)NC3CCCCCC3)nc2n1,1.1,-14,6,-17,1.2,-18
O=C(C1CC1)N1CCN(C(c2ccccc2)c2ccccc2)CC1,0.1,93*,-4,-3,0.3,69*
CCc1cc2c(=O)n(Cc3ccco3)c(SCc3c(C)noc3C)nc2s1,0.5,51*,-11,0,0.1,90*
COCCn1nnnc1C(c1cccc(C#N)c1)N1CCCCCC1 (stereo not drawn),0.3,68*,-7,-6,0.6,41
Nc1cc(Br)c(N)c(Br)c1,1,-1,/,/,1.1,-9
O=C(NCCN1CCOCC1)c1cc2sccc2n1Cc1ccc(F)cc1,0.7,31,/,/,0.7,27
Brc1ccc2cccnc2c1,1,5,-9,6,1.1,-10
CCC(C)NC(=O)CO/N=C/c1ccc(C(=O)OC)cc1 (stereo not drawn),0.7,31,-4,20,0.3,69*
COc1ccccc1-c1cc(C(F)(F)F)nc(NCc2ccco2)n1,0.9,8,-3,-1,1,-2
COc1ccc(OCCSc2nc3ccccc3n2CC(=O)O)cc1,1.2,-16,-6,-22,1.2,-20
CCOc1ccccc1NC(=O)N1CCC(n2nnc3cc(C)ccc32)CC1,0.1,90*,/,/,1.2,-22
C=CCn1c(SCC(=O)Nc2ccccc2OC)nnc1-c1ccccn1,/,/,-9,-6,/,/
CCn1c(Cc2ccccc2)nnc1SCC(=O)Nc1ccc2c(c1)OCO2,0.4,62*,-5,-5,0.5,50
Cc1ccc(C)c(NC(=O)CCn2nc(C)cc2C)c1,0.9,11,/,/,1.2,-16
CSC1=NC(NCCCO)c2c(sc3c2CC(C)(C)OC3)N1 (stereo not drawn),1.1,-11,-3,-8,0.8,16
COc1ccc(Cl)cc1S(=O)(=O)N1CCN(Cc2ccc3c(c2)OCO3)CC1,0.3,74*,-10,-6,0.7,30
Cc1ccc(-n2nnnc2SCC(=O)Nc2ccc3c(c2)COC3=O)cc1C,0.8,20,-9,-23,1,-3
CCc1cccc(NC(=O)Cn2ncn3c(cc4ccccc43)c2=O)c1,1,-2,-7,4,0.8,16
N#Cc1nc(-c2ccccc2Cl)oc1NCC1CCCO1 (stereo not drawn),0.4,64*,-10,3,0.4,64*
SMILES,CYP2C19 activ,CYP2C19 inhib,PLK1 kinase inh,PLK1 PBD inh,CYP2C9 act,CYP2C9 inh
Cc1ccc(S(=O)(=O)Nc2cc(C)nn2-c2ccccc2)cc1,1,4,/,/,0,100*
CCn1c(SCC(=O)Nc2cc(C)on2)nnc1-c1cccnc1,0.7,31,-13,-10,0.9,9
Cc1nc(N2CCN(S(=O)(=O)c3cccc4nonc34)CC2)c2c3c(sc2n1)CCCC3,0.7,26,/,/,0.5,46
COc1ccc(/C=C/C(=O)Nc2cc(C(F)(F)F)ccc2Cl)cc1,0.9,9,-13,10,2*,-103
CCCC(=O)Nc1ccc(NC(=O)c2ccccc2OC)cn1,0.5,51*,7,-25,3.2*,-220
Oc1ccc(-c2nc3ccccn3c2NCc2ccc3c(c2)OCO3)cc1,0.3,68*,5,5,1,-4
Cc1ccc(C(=O)N2C3C=CC(C3)C2(C(F)(F)F)C(F)(F)F)cc1 (stereo not drawn),0.8,19,-6,-24,0.7,34
O=C(/C=C/c1ccccc1)NC(NC(=S)Nc1cccc(Cl)c1)C(Cl)(Cl)Cl (stereo not drawn),1,1,-13,23,0.2,77*
CCOC(=O)N1CCN(C(=O)CSc2nnc(-c3ccccc3OC)o2)CC1,0.7,26,-18,12,2.2*,-124
COc1ccc(C(=O)Nc2ccccc2)cc1S(=O)(=O)Nc1cc(C)on1,1,-4,5,-14,0.9,8
CC(C)(C)NC(=O)CSc1ncnc2c1nnn2Cc1ccccc1Cl,0.7,29,-14,-39,1.1,-7
COc1ccc(-c2noc(CN(C)S(=O)(=O)c3ccccc3)n2)cc1OC,/,/,-5,-9,/,/
CCn1ncc(Cl)c1C(=O)Nc1cc(Cl)ccc1Cl,1.1,-14,-11,-11,1.5,-53
Cc1ccc(NC(=S)C2=C(O)c3sccc3N(C)S2(=O)=O)cc1,1,-1,-8,1,0.1,95*
CCC(NC(=O)c1cccc(Cn2cc([N+](=O)[O-])cn2)c1)c1ccc(C(C)C)cc1 (stereo not drawn),0.6,44,-10,5,0,96*
CCc1ccc(C2CC(=O)NC(SCC(=O)OC(C)C)=C2C#N)cc1 (stereo not drawn),0.1,87*,2,-21,0.1,93*
Cc1sc2nc(CN(Cc3ccccc3)C(=O)NC3CCCCC3)[nH]c(=O)c2c1C,/,/,50*,-9,/,/
COc1cccc(-c2nnc(NC(=O)c3ccc(S(=O)(=O)N4CC(C)OC(C)C4)cc3)o2)c1 (stereo not drawn),0.9,8,3,13,1.2,-18
CCn1c2ccccc2c2nnc(SCC(=O)NCCOC)nc21,0.4,55*,1,-7,1,-4
CC(C)Cn1nc(NC(=O)C2CCCO2)c2cc3ccccc3nc21 (stereo not drawn),0.9,11,-10,11,0.9,14
COc1ccc(N2CCCn3c2nc2c3c(=O)n(Cc3ccccc3F)c(=O)n2C)c(OC)c1,0.8,22,-4,-6,0.7,27
CCn1c(SCC(=O)NC2CCCCC2C)nnc1-c1ccc(OC)cc1 (stereo not drawn),0.3,71*,-12,-1,0.3,68*

# Assay outcomes: PubChem, several laboratories
